In PubChem BioAssay (NCI):
Compounds without any hit were thinned out: in the full panel of roughly 83,000, 20% have a hit.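 Single-concentration screen, 48 h exposure, 96-well plates. Endpoint: percent growth. Below 10 = active.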 Values without a mark were called inactive. The source made the active and inactive calls.

Assays:
Experiment in all cases: NCI-60 one-dose screen, 48 h (100 = growth as untreated, 0 = no growth, -100 = all killed)
Settings in all cases: 10 µM unless noted
[1] = test system: SR leukemia
[2] = test system: OVCAR-8 ovarian
[3] = test system: OVCAR-5 ovarian
[4] = test system: OVCAR-4 ovarian
[5] = test system: SK-OV-3 ovarian
[6] = test system: IGROV1 ovarian
[7] = test system: HS 578T breast
[8] = test system: NCI/ADR-RES ovarian
[9] = test system: T-47D breast
[10] = test system: BT-549 breast
[11] = test system: MDA-MB-435 melanoma
[12] = test system: SW-620 colon
[13] = test system: MCF7 breast
[14] = test system: HCT-116 colon
[15] = test system: HCC-2998 colon
[16] = test system: KM12 colon
[17] = test system: OVCAR-3 ovarian
[18] = test system: RPMI-8226 leukemia

Structure (SMILES) | growth [1] | growth [2] | growth [3] | growth [4] | growth [5] | growth [6] | growth [7] | growth [8] | growth [9] | growth [10] | growth [11] | growth [12] | growth [13] | growth [14] | growth [15] | growth [16] | growth [17] | growth [18]
COc1cc(/C=N/NC(=O)Cn2c(-c3ccc(C)o3)nc3ccccc32)ccc1OCc1ccccc1 | 74.5% | 81.3% | 88.1% | 90% | 91.7% | 94.3% | 70.4% | 92.6% | 69.2% | 92% | 96.9% | 89.9% | 76.2% | 71.9% | 103% | 85.1% | – | –
NC(=S)N1N=C(c2ccc(Cl)cc2)CC1c1cc2ccccc2[nH]c1=O (stereo not drawn) | 82.4% | 111% | 108% | 100% | 104% | – | 112% | 108% | 89.2% | 102% | 104% | 108% | 95.5% | 103% | 111% | 114% | 119% | –
CC1CCN(CCCCCOc2ccc3oc4ccc(Cl)cc4c(=O)c3c2)CC1 | 14.9% | 59.7% | 72.9% | 77.3% | 84.3% | 70.4% | 86.5% | 71.6% | 63.4% | 76.2% | 21.4% | 46.7% | – | 23.9% | 78.4% | – | 74.6% | –
Clc1cccc(CNc2c3ccccc3nc3ccccc23)c1 | -3.9% (active) | 31.1% | 32.4% | 18.8% | 63.9% | 16.5% | 53.7% | 26.3% | 40.9% | 59.1% | 46.6% | 12% | – | 8.69% (active) | -53.6% (active) | 40.8% | 57.7% | –
CCN(C(=O)CCl)C(C)(C)C(SSSC(c1ccc(Cl)cc1)C(C)(C)N(CC)C(=O)CCl)c1ccc(Cl)cc1 (stereo not drawn) | 17.6% | 77.9% | 107% | 49.3% | 87.5% | – | 92.5% | 89.8% | 87.1% | 85.8% | 36.4% | 72.6% | 57.1% | 48% | 85.6% | 85.6% | 72.3% | –
O=C1/C=C/[C@@H](O)[C@@H]2C[C@@H](O)C[C@H]2/C=C/CCC[C@H]([C@@H](O)CO)O1 | – | 82% | 98.5% | 72.8% | 91.6% | 98.5% | 53.5% | 90.1% | 81.8% | 75.8% | 83% | 104% | 45.1% | 93.8% | 84.6% | 63.5% | 86.7% | 112%
COCc1nc(NS(=O)(=O)c2ccc(N)cc2)nc(C)c1Br | – | 110% | 106% | 123% | 96.9% | 103% | 112% | 104% | 96.1% | 106% | 107% | 103% | 103% | 94.3% | 97.1% | 107% | 112% | 106%
C=C(C)[C@@H]1CC[C@]2(C(=O)NS(=O)(=O)c3ccccc3)CC[C@]3(C)[C@H](CC[C@@H]4[C@@]5(C)CC[C@H](OC(=O)NS(=O)(=O)c6ccccc6)C(C)(C)[C@@H]5CC[C@]43C)[C@@H]12 | – | 18.4% | 15.5% | 38.1% | 29.7% | 17.6% | 14.5% | 17.1% | 1.6% (active) | -0.983% (active) | 12.8% | 16.6% | 2.66% (active) | -44.1% (active) | -8.69% (active) | 4.05% (active) | -31.3% (active) | -55.3% (active)
O=C(/C=C/c1ccco1)c1ccccc1O | – | 104% | 101% | 106% | 115% | 104% | 120% | 97.7% | 77.7% | 95.6% | 113% | 99.7% | 41.3% | 96.8% | 84.4% | 99.8% | 97% | 92.4%
CCOC(=O)C1C(=O)C=C(c2ccccc2)CC1c1sc(N(C)Cc2ccccc2)nc1Cl (stereo not drawn) | 81.4% | 89.2% | 107% | – | 87.4% | 110% | 76.2% | 94.6% | 60.4% | 96.1% | 96.2% | 90.3% | 79.9% | – | 109% | – | 102% | –
CCCCCCCCCCCCCCCCCC(=O)[O][Sn]([CH2]CCC)([CH2]CCC)[CH2]CCC | 15.8% | -57% (active) | -71.1% (active) | – | -96.2% (active) | -88.7% (active) | -8.64% (active) | -86.6% (active) | -78.9% (active) | -94.3% (active) | -87.2% (active) | -83.6% (active) | -93.1% (active) | – | -99.1% (active) | -96.2% (active) | -100% (active) | –
O=C(/C=C/c1ccccc1Br)c1cccc(OCCCCOc2cccc(C(=O)/C=C/c3ccccc3Br)c2)c1 | – | 102% | 105% | 101% | 104% | 92.4% | 102% | 102% | 75.4% | 104% | 97% | 99% | 28.1% | 16.4% | 109% | 101% | 108% | -11.7% (active)
Cc1ccc(Nc2cc(Cl)c([N+](=O)[O-])cc2[N+](=O)[O-])cc1 | 4.96% (active) | 26.8% | 46.3% | – | 83.5% | 27.7% | 92.1% | 26.5% | 1.27% (active) | 31.3% | 10.2% | 9.72% (active) | 25.9% | 7.86% (active) | 42.4% | 45.9% | 0.375% (active) | –
CCCCSc1ncnc2c1ncn2C1CCCCO1 (stereo not drawn) | 90.5% | 105% | 99.1% | – | 106% | 106% | 110% | 102% | 104% | 107% | 115% | 107% | 91.5% | 100% | 111% | 108% | 109% | –
Cc1c(C(=O)Nc2ccccc2F)sc2c(=O)[nH]cnc12 | 28.5% | 97% | 123% | – | 97.5% | 76.4% | 98.2% | 66.2% | 90% | 85.3% | 6.84% (active) | 76.8% | 76.9% | – | 93.2% | – | 93.7% | –
CCOC(=O)c1cc(C(=O)OCC)c(C)nc1C | 87.9% | 104% | 99.8% | – | 114% | 111% | 126% | 110% | 102% | 115% | 105% | 110% | 90.9% | – | 103% | 111% | 114% | –
COc1ccc(/C=C/c2nc(NCCCN(C)C)c3ccccc3n2)cc1 | – | 79.8% | 76.9% | 62.9% | 121% | 49.9% | 90.5% | 87.9% | 81.1% | 47.3% | -57.9% (active) | 4.57% (active) | -67% (active) | 38% | 28.3% | 32.1% | 79.4% | 0.379% (active)
COc1cccc(/C(C)=N/NC(=O)CSc2nc3ccccc3c(=O)n2CCc2ccc(S(N)(=O)=O)cc2)c1 | – | 7.61% (active) | 73.2% | -7.35% (active) | 43.7% | 77.1% | 29.8% | 74.7% | 40% | 62.9% | 38.4% | 30.7% | 20.5% | -50.5% (active) | 69.1% | – | 20% | 4.78% (active)
COc1ccccc1/C=N\Nc1ccc([N+](=O)[O-])cn1 | 104% | 106% | 108% | – | 108% | 102% | 124% | 107% | 94.8% | 101% | 104% | 124% | 96.2% | 96.5% | 100% | 106% | 117% | –
